The values below come from PubChem BioAssay (NCATS).

Values without a mark were called inactive. Calls come from the whole dose curve; as a rule, active = well fitted activation curve with a large enough effect; inconclusive = small, poorly fitted or top-dose-only effect; inactive = no such curve, though single readings can be large or run the other way.

Cytochrome P450 3A4 (Homo sapiens), sequence (P08684 whole entry, looked up): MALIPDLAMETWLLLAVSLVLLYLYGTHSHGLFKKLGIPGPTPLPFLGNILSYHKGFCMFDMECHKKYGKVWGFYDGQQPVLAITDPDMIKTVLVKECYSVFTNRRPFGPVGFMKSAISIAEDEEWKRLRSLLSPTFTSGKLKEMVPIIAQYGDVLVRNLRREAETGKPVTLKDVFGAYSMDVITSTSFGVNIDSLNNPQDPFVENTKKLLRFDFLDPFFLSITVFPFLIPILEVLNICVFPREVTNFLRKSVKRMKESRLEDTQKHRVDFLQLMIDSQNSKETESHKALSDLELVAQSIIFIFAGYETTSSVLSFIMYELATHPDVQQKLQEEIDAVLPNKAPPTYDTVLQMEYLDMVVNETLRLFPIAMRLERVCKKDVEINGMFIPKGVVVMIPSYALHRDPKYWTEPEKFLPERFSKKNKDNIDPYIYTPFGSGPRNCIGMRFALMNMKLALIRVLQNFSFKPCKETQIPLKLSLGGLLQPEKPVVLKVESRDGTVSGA

For this test, the target named is Cytochrome P450 3A4 (Homo sapiens) (UniProt P08684). The test is described as follows: qHTS Assay for Activators of Cytochrome P450 3A4 (AID 885). Note: nearly all actives have a fitted effect of over 65% in size. The note with it: recombinant CYP3A4, Luciferin-PPXE luminescence, 60 min; series mostly up to 57.1 µM; activity change, positive = activation: at the top concentration. The method, boiled down:
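20nM CYP3A4 + 25uM Luciferin-PPXE (=KM), 200mM KPO4; cpd 10 min RT; NADPH regen, 60 min RT; stop w/ detection buffer, 20 min; luminescence. Normalized to 57 uM ketoconazole.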
Regarding `CCc1cc2c(nc1CC)CCN(CC/C(C)=N/OC[C@H]1O[C@H](c3ccccc3)C=C[C@@H]1Oc1ccc(OC)cc1)C2`, the activity change, positive = activation is -51.8% [at 11.4 µM].
Consider `O=C(O)c1sccc1S(=O)(=O)Nc1ccc(Cl)cc1`, for which the “activity change, positive = activation” value was -30.3%.
Turning to `CC1(C)CC(=O)c2c(oc3cc(O)c(O)cc23)C1`, the “activity change, positive = activation” value is -39.3%.
For the compound `COc1ccc(COC(=O)N/N=C2/C[C@@H](O)[C@@H](O)[C@@H]3[C@H]4C(=O)N(c5ccc(F)cc5F)C(=O)[C@@H]4CC[C@@H]23)cc1`, the activity change, positive = activation was -42.8% [at 11.4 µM].
Next, `COC(=O)[C@@H]1C[C@@]2(O)[C@H](O)[C@H](O)[C@H](O)C[C@H]2N1Cc1cc(OC)cc(OC)c1`: -39.3%.
For `c1ccc(-c2ccc(CN3C[C@@H]4C(c5ccccc5)C5(c6cccnc6)CC4(C5)[C@H]3c3ccccc3)cc2)cc1` (stereo not given in full), the “activity change, positive = activation” value is -59%.
`COC(=O)[C@@H]1C[C@@]2(O)[C@@H](O)[C@@H](O)[C@@H](O)C[C@H]2N1Cc1cc(F)ccc1F`: the “activity change, positive = activation” value is -30.5%.
With `CCCNC(=O)OC[C@@H]1O[C@H](CCO/N=C(\C)CCC(=O)OC[C@@H]2O[C@H](c3ccccc3)C=C[C@@H]2Oc2ccc(OC)cc2)C=C[C@@H]1Oc1ccc(OC)cc1`, the activity change, positive = activation is -87% [at 11.4 µM].
The value for `Cc1cc2c(nc1C)CCCN2C[C@H](C)O/N=C1/[C@H]2O[C@@H]2[C@@H](O)[C@H]2[C@H]1CCn1c(=O)n(-c3ccccc3)c(=O)n12` was -35.6% [at 11.4 µM]; that for `O=C1[C@@H]2[C@H]3[C@H](O)[C@H](O)C/C(=N/OCc4ccccc4)[C@H]3CC[C@H]2C(=O)N1c1ccc(F)cc1F` was -34.3% [at 11.4 µM].
